# According to ChEMBL document CHEMBL3988442, “University of Dundee, Small-Polar-MMV Screening Library” (2021):
# About 960 (1.5%) of roughly 66,000 compounds showed an effect of 50% or more. The sample as a whole holds a higher share of strong results than the screen did.
# Tested on: Trypanosoma brucei
# Experiment: Trypanosoma brucei 72 hour study
# Type: functional, organism-based
# Parameters: scale not given: in the data most compounds retested in dose-response had high values
smiles,measurement,setting,value
O=C(CCn1cc(Cl)cn1)Nc1ccc2c(c1)OCCO2,Percent Effect,"30 µM, 30.03 µM",-17.81%
CN(C)c1ccc(C(=O)N2CCCN(C3CCCCC3)CC2)cn1,Percent Effect,"30.3 µM, […]",-15.89%
Cc1ccc(Cc2cnc(C3CCNCC3)cn2)cc1.Cl,Percent Effect,"30.3 µM, […]",-22.29%
O=S(=O)(NCC(c1ccsc1)N1CCCCCC1)c1cccs1 (stereo unspecified),Percent Effect,"30 µM, 30.03 µM",-20.18%
Oc1nc(N2CCOCC2)nc2c1CCN(Cc1cccc(F)c1)CC2,Percent Effect,"30.3 µM, […]",-14.28%
Oc1nc(N2CCOCC2)nc2c1CCN(Cc1ccc(F)cc1)CC2,Percent Effect,"30.3 µM, […]",100.3%
Oc1nc(N2CCOCC2)nc2c1CCN(Cc1ccccc1)CC2,Percent Effect,"30.3 µM, […]",-21.1%
CC(C)c1nc(CCN(C)c2nccc(N3CCCC(O)C3)n2)no1 (stereo unspecified),Percent Effect,"30.3 µM, […]",3.693%
Cc1oncc1C(=O)N1CC[C@H]2[C@@H]1CCC(=O)N2CC1CC1,Percent Effect,"30.3 µM, […]",-43.42%
Cc1oncc1C(=O)N1CC[C@H]2[C@H]1CCN2S(C)(=O)=O,Percent Effect,"30.3 µM, […]",97.42%
Cc1cc(C(=O)N2CC[C@H]3[C@H]2CCN3S(C)(=O)=O)c(C)o1,Percent Effect,"30.3 µM, […]",-71.76%
Cc1cccc(CN2CCC3(CC2)CC(c2cccnc2)C(=O)N3C)n1.O=C(O)C(F)(F)F.O=C(O)C(F)(F)F (stereo unspecified),Percent Effect,"30.3 µM, […]",-33.95%
COCC(=O)N1CCC2(CC1)COCCN2Cc1ccc(F)cc1.O=C(O)C(F)(F)F,Percent Effect,"30 µM, 30.03 µM",14.27%
Cc1nc(CC2CCN(Cc3ccc(CCC(C)(C)O)cc3)CC2)no1,Percent Effect,"30.3 µM, […]",-0.2557%
Cc1noc2nc(C3CCN(CC4CCCCC4)CC3)cc(C(F)F)c12.Cl,Percent Effect,"30.3 µM, […]",30.15%
CCn1nc(C)c2ccn(CC(=O)NCCCOC)c(=O)c21,Percent Effect,"30 µM, 30.03 µM",9.008%
O=C(c1cccs1)N1C[C@H]2CCC[C@@]2(COCC2CCOCC2)C1,Percent Effect,"30 µM, 30.03 µM",13.05%
O=C(O)C(F)(F)F.O=C(c1ccccn1)N1C[C@H]2CCC[C@@]2(COCC2CCOCC2)C1,Percent Effect,"30 µM, 30.03 µM",14.59%
O=C(c1ccncn1)N1C[C@H]2CCC[C@@]2(COCC2CCOCC2)C1,Percent Effect,"30 µM, 30.03 µM",54.31%
Cc1ccsc1C(=O)N1CCCN(Cc2cscn2)CC1,Percent Effect,10 µM,-20.65%
CN(C)C(=O)[C@H]1CCS(=O)(=O)[C@@H]2CN(c3ncccn3)C[C@H]12,Percent Effect,"30.3 µM, […]",-0.441%
COc1ccnc(N2CCN(C(=O)Cc3ccc(C#N)cc3)CC2)n1,Percent Effect,"30 µM, 30.03 µM",4.593%
Cc1nc(CC(=O)N2CCCN(c3ccc(C#N)cc3)CC2)cs1,Percent Effect,"30 µM, 30.03 µM",7.071%
COc1ccc(CC(=O)N2CCCN(c3ccc(C#N)cc3)CC2)cc1,Percent Effect,"30 µM, 30.03 µM",55.65%
CN1C[C@]2(CC[C@@H](C(=O)N3CCOCC3)CC2)Oc2ccccc2C1=O,Percent Effect,"30.3 µM, […]",-18.99%
Cc1ccc2[nH]c(C(=O)N3CCC4(CC3)C(=O)NCCN4C)nc2c1,Percent Effect,"30 µM, 30.03 µM",74.91%
CN1CCNC(=O)C12CCN(C(=O)c1ccc3[nH]c(=O)[nH]c3c1)CC2,Percent Effect,"30 µM, 30.03 µM",29.1%
Cc1ccc(C(=O)N2CCC3(CC2)C(=O)NCCN3C)cc1O,Percent Effect,"30 µM, 30.03 µM",-5.883%
Cn1cc(C(=O)NCc2cn3c(n2)CN(CC2CCCC2)CC3)cn1.O=C(O)C(F)(F)F.O=C(O)C(F)(F)F,Percent Effect,"30 µM, 30.03 µM",-33.28%
Cc1nc(CO[C@@H]2CN(Cc3cccs3)[C@@H]3COC[C@@H]32)cs1.O=C(O)C(F)(F)F,Percent Effect,"30 µM, 30.03 µM",-14.66%
Cc1cc(S(C)(=O)=O)c(C)c(S(=O)(=O)N2CCCC(C)C2)c1 (stereo unspecified),Percent Effect,"30 µM, 30.03 µM",0.7387%
O=C(O)C(F)(F)F.O=C1COC2(CCN(CC3CC3)CC2)CN1c1cncnc1,Percent Effect,"30 µM, 30.03 µM",-12.06%
Cc1ccc(CC(NC(=O)CCS(C)(=O)=O)c2ccccn2)cc1 (stereo unspecified),Percent Effect,"30 µM, 30.03 µM",-49.38%
Cc1c(NC(=O)CN(C)S(C)(=O)=O)cccc1OC1CCCC1,Percent Effect,"30 µM, 30.03 µM",-55.36%
CN(CC(=O)NC(Cc1ccccc1)C1CCCC1)S(C)(=O)=O (stereo unspecified),Percent Effect,"30.3 µM, […]",62.9%
CS(=O)(=O)NCC(=O)NC(Cc1ccccc1)C1CCCC1 (stereo unspecified),Percent Effect,"30.3 µM, […]",-60.62%
CS(=O)(=O)CCC(=O)NC(Cc1ccccc1)C1CC1 (stereo unspecified),Percent Effect,"30.3 µM, […]",70.04%
CS(=O)(=O)CCC(=O)NC1CC(c2ccccc2Cl)C1 (stereo unspecified),Percent Effect,"30 µM, 30.03 µM",-26.6%
CNc1nc(C)c(C(=O)N2C[C@H]3CC[C@@H]2CN(c2cnccn2)C3)s1,Percent Effect,"30 µM, 30.03 µM",-23.46%
CC1CN(C)CCN1C(=O)c1cnn(-c2cccc(Cl)c2)c1 (stereo unspecified),Percent Effect,"30.3 µM, […]",-22.44%
same,Percent Effect,"10 mM, 10 mM as filed; unlikely as a test dose",-40.4%
COCC1CC2(CCN(Cc3ccoc3)CC2)CN1C(C)C.O=C(O)C(F)(F)F.O=C(O)C(F)(F)F (stereo unspecified),Percent Effect,"30 µM, 30.03 µM",26.61%
CCN(CC)C(=O)CN1CCc2nc(C3CCNCC3)nc(NC)c2C1.Cl,Percent Effect,"30.3 µM, […]",-15.23%
CCC(=O)Nc1ccc2c(c1)C1(CCOCC1)CN2CCOC.O=C(O)C(F)(F)F,Percent Effect,"30.3 µM, […]",-49.74%
CN(Cc1ccccc1F)C(=O)Cn1cc(NC(=O)C(C)(C)C)cn1,Percent Effect,"30.3 µM, […]",-0.06216%
CC(C)NC(=O)N1CCN(CC2CC2)CC2(CNC(=O)C2)C1.O=C(O)C(F)(F)F (stereo unspecified),Percent Effect,"30 µM, 30.03 µM",-4.336%
COc1ccccc1C1(CNCc2cccc(C#N)c2)CCOCC1,Percent Effect,"30.3 µM, […]",67.18%
COc1ccccc1C1(CNCc2cccc(O)c2)CCOCC1,Percent Effect,"30.3 µM, […]",15.56%
COc1ccccc1C1(CNCc2ccc(C#N)cc2)CCOCC1,Percent Effect,"30.3 µM, […]",29.93%
Cc1cc(Oc2ccc(NC(=O)C3CC3)cc2)cc(C2CCNCC2)n1.Cl,Percent Effect,"30.3 µM, […]",99.81%
CC(=O)Nc1ccc(Oc2cc(C)nc(C3CCCNC3)c2)cc1.Cl (stereo unspecified),Percent Effect,"30.3 µM, […]",-25.31%
CC(=O)Nc1ccc(Oc2cc(C)nc(C3CCNCC3)c2)cc1.Cl,Percent Effect,"30.3 µM, […]",0.5571%
NC(=O)CN1CCC(Nc2ccnc3ccc(Cl)cc23)CC1,Percent Effect,"30.3 µM, […]",62.45%
COCC(=O)N1CCC(Nc2ccnc3ccc(Cl)cc23)CC1,Percent Effect,"30.3 µM, […]",-10.12%
CS(=O)(=O)N1CCC(Nc2ccnc3ccc(Cl)cc23)CC1,Percent Effect,"30.3 µM, […]",-667%
O=C1N(Cc2ccc(F)c(F)c2)CCCC1(O)CNCC1CCCCC1 (stereo unspecified),Percent Effect,"30 µM, 30.03 µM",-26.1%
CC(NC(=O)CCC(C)(C)C)C(=O)Nc1ccc(-n2cncn2)cc1 (stereo unspecified),Percent Effect,"30 µM, 30.03 µM",-4.525%
O=C1N(Cc2ccc(F)c(F)c2)CCCC12CCN(C1CCSCC1)C2 (stereo unspecified),Percent Effect,"30 µM, 30.03 µM",50.02%
O=C1N(Cc2ccc(F)c(F)c2)CCCC12CCN(C1CCCC1)C2 (stereo unspecified),Percent Effect,"30 µM, 30.03 µM",-86.64%
O=C1N(Cc2ccc(F)c(F)c2)CCCC12CCN(C1CCCCC1)C2 (stereo unspecified),Percent Effect,"30 µM, 30.03 µM",6.711%
COCCNC(=O)[C@@]12CCO[C@@H]1CCN(Cc1ccc(OC)cc1)C2.O=C(O)C(F)(F)F,Percent Effect,"30 µM, 30.03 µM",7.509%
CS(=O)(=O)c1ccc(CN2C[C@H]3CC[C@@H]2CN(c2ncccn2)C3)cc1,Percent Effect,"30 µM, 30.03 µM",-59.99%
Cc1ccc(C#N)c(N2CCC(c3nccn3CCN(C)C)CC2)n1,Percent Effect,"30 µM, 30.03 µM",57.26%
CN(C)CCn1ccnc1C1CCN(c2cc(N)nc(N)n2)CC1,Percent Effect,"30 µM, 30.03 µM",1.166%
Cc1ccc(C#N)c(N2CCC(c3nccn3Cc3cscn3)CC2)n1,Percent Effect,"30 µM, 30.03 µM",31.21%
O=C1C[C@H]2CC[C@@H](CN1)N2C(=O)CCc1ccc2c(c1)OCO2,Percent Effect,"30.3 µM, […]",6.652%
COc1ccc(C2=CCN(C(=O)C3CCN(C)C(=O)C3)CC2)cc1 (stereo unspecified),Percent Effect,"30 µM, 30.03 µM",57.6%
Cc1ccc(C2=CCN(C(=O)C3CCN(C)C(=O)C3)CC2)cc1 (stereo unspecified),Percent Effect,"30.3 µM, […]",-12.11%
COc1ccc(C2=CCN(C(=O)C3CCC3)CC2)cc1,Percent Effect,"30.3 µM, […]",-20.1%
CC(C)OCCCN(Cc1ccncc1)Cc1cccc(F)c1.Cl,Percent Effect,"30.3 µM, […]",-29.62%
Cc1ccccc1C1(C(=O)NCCN2CCC(C)CC2)CCOCC1,Percent Effect,"30.3 µM, […]",1.423%
COc1ccccc1C1(CNc2snc(Cl)c2C#N)CCCC1,Percent Effect,"30.3 µM, […]",35.81%
N#Cc1c(Cl)nsc1NCC1(c2ccccc2)CCC1,Percent Effect,"30.3 µM, […]",100.1%
COc1ccccc1C1(CNc2snc(Cl)c2C#N)CCOCC1,Percent Effect,"30.3 µM, […]",0.1302%
Cc1cccc(N2CCc3ncc(CNc4ccccn4)n3CC2)n1.O=C(O)C(F)(F)F.O=C(O)C(F)(F)F,Percent Effect,"30.3 µM, […]",-45.99%
Cl.NCC(=O)N1CCCC1c1nccnc1Nc1ncccn1 (stereo unspecified),Percent Effect,"30.3 µM, […]",-17.2%
C=C(C)CN1CCN(Cc2cnc(-c3ccc(OC)cc3)nc2)CC1.O=C(O)CC(O)(CC(=O)O)C(=O)O,Percent Effect,"30.3 µM, […]",2.32%
Cc1ccc(N[C@@H]2CN(Cc3cc(C)on3)C[C@@H]3CCCO[C@@H]32)nn1.O=C(O)C(F)(F)F.O=C(O)C(F)(F)F,Percent Effect,"30.3 µM, […]",-34.05%
Cc1noc(C)c1CNc1c(N2CCCC2)cccc1N1CCCC1,Percent Effect,"30.3 µM, […]",99.93%
Cc1noc(CNc2c(N3CCCC3)cccc2N2CCCC2)n1,Percent Effect,"30.3 µM, […]",-1.503%
COc1ccccc1N1CCC(NCc2c(C)noc2C)C1 (stereo unspecified),Percent Effect,"30 µM, 30.03 µM",-20.42%
O=C(NCc1ccco1)[C@@H]1CCO[C@@H]2CCN(C3CCOCC3)C[C@H]21.O=C(O)C(F)(F)F,Percent Effect,"30 µM, 30.03 µM",-32.7%
CC(=O)N1[C@H](CN(C)C)C[C@@H]2CN(C(=O)c3ccno3)CC[C@@H]21.O=C(O)C(F)(F)F,Percent Effect,"30.3 µM, […]",5.246%
Cc1nc(C)n(CC2CN(Cc3ccccc3C#N)CCO2)n1 (stereo unspecified),Percent Effect,"30.3 µM, […]",19.46%
Cc1nc(C)n(CC2CN(Cc3cccc4ccccc34)CCO2)n1 (stereo unspecified),Percent Effect,"30.3 µM, […]",20.23%
Cc1nc(C)n(CC2CN(Cc3ccccc3OC(C)C)CCO2)n1 (stereo unspecified),Percent Effect,"30.3 µM, […]",101%
Cn1cc(CN2CCC[C@]3(C[C@@H](Oc4ncccc4F)CO3)C2)cn1.O=C(O)C(F)(F)F.O=C(O)C(F)(F)F,Percent Effect,"30.3 µM, […]",0.8954%
CNC(=O)[C@H]1C[C@@H]2CN(Cc3ccccc3)C[C@H]1O2.O=C(O)C(F)(F)F,Percent Effect,"30.3 µM, […]",0.1079%
CN1CCN(c2ncccn2)CC(C(=O)N(C)C)C1 (stereo unspecified),Percent Effect,"30.3 µM, […]",-26.5%
CN(C)Cc1nc2c(o1)CN(S(=O)(=O)c1cccs1)C2.O=C(O)C(F)(F)F,Percent Effect,"30.3 µM, […]",5.819%
CC(C(=O)N(C)C)N1CCc2onc(-c3cccc(F)c3)c2C1 (stereo unspecified),Percent Effect,"30 µM, 30.03 µM",-18.33%
CC(C)c1nc(CN2CCc3onc(-c4cccc(F)c4)c3C2)no1,Percent Effect,"30 µM, 30.03 µM",51.01%
CC(C)Cc1nc(CN2CCc3onc(-c4cccc(F)c4)c3C2)no1,Percent Effect,"30 µM, 30.03 µM",18.46%
CC(C)(C)c1nc(CN2CCc3onc(-c4cccc(F)c4)c3C2)no1,Percent Effect,"30 µM, 30.03 µM",51.86%
Fc1cccc(-c2noc3c2CN(Cc2cncn2C2CC2)CC3)c1,Percent Effect,"30 µM, 30.03 µM",24.68%
Cn1ncc(CN2CCc3onc(-c4cccc(F)c4)c3C2)c1C1CC1,Percent Effect,"30 µM, 30.03 µM",32.05%
